# A selection: hits, their analogues and other compounds. The true share with any hit is near 8.3%.
# FMDV antiviral: antivirals against foot and mouth disease virus; FMDV antiviral cell-based qHTS; Potency, µM (series often up to 57.9 µM), for the others: top-dose activity change, negative = inhibition, hits mostly inhibitors; 1.2% of 410,000 active; calls by dose curve; tested in HEK293T cells; also: read-out not given here; potency is read from the fitted curve at half-maximal effect; nearly all actives have a fitted effect of over 45% in size
# LASV entry inh: inhibitors of Lassa virus binding or cell entry; Lassa virus pseudotype entry inhibition, cell reporter; Potency, µM (doses to about 37.9 µM), for inactives: top-dose activity change, negative = inhibition, actives largely listed as inhibitors; 1.2% of 300,000 active; AID 540256; calls by dose curve; tested in HEK293 cells; also: potency is read from the fitted curve at half-maximal effect; nearly all actives have a fitted effect of over 50% in size
# Giardia FBPA inh: Giardia lamblia aldolase inhibition; 0.71% of 290,000 active; AID 2451; purified Giardia FBPA; Potency, µM (highest dose often 59.6 µM), for inactives: at the highest dose activity, negative = inhibition, most hits filed as inhibitors; A8B2U2; also: potency is read from the fitted curve at half-maximal effect; nearly all actives have a fitted effect of over 55% in size
# Target sequence (A8B2U2 whole entry, looked up): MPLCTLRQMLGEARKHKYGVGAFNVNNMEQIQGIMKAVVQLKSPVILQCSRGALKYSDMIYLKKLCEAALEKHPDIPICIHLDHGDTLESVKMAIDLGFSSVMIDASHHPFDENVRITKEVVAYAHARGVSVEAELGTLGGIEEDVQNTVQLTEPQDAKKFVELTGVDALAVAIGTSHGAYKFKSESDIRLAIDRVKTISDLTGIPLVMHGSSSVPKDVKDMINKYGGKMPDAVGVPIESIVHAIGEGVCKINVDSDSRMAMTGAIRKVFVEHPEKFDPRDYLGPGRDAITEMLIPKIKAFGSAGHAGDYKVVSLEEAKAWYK
#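 Giardia FBPA (40 nM reagent) was preincubated 10 min at RT with compound (up to 57.5 uM final), then substrate plus GAPDH/TPI/NAD/arsenate coupling system with diaphorase/resazurin was added; resorufin fluorescence (525/598 nm) was read after 20 min.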
# HCMV antiviral: human cytomegalovirus inhibition; HFF cells, HCMV-luciferase reporter, 72 h; stronger effect = lower value; activity change, negative = inhibition, % at 57.5 µM; 4.5% of 410,000 active; AID 1259415; in the data active = activity change below about -60%; inconclusive = no clear call, values can overlap the other calls; inactive = above about -39%
#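 Steps: HFFs plated, 16 h 37C; compounds added; HCMV-luciferase added to MOI 1 PFU/cell; 72 h 37C; OneGlo reagent, 5 min room temperature; luminescence read, normalized to controls.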
# Marburg entry inh: inhibitors of Marburg virus binding or cell entry. Marburg virus pseudotyped entry inhibition, cell reporter. Potency, µM (top dose mostly 37.8 µM), for inactives: at the highest dose activity change, negative = inhibition, actives largely listed as inhibitors. 1.8% of 300,000 active; calls by dose curve; tested in HEK293 cells; also: potency is read from the fitted curve at half-maximal effect
# HCV inh: inhibitors of hepatitis C virus infection; AID 651820; Potency, µM (doses to about 41.8 µM), inactives show at the highest dose activity change, negative = inhibition, most hits filed as inhibitors; 3.4% of 340,000 active; Huh7.5.1 HCVcc-Cre infection, luciferase reporter, 44 h; also: potency is read from the fitted curve at half-maximal effect
#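 Infectious HCV cell culture screen: compound-treated cells (1,000/well, pre-plated 4 h) are infected with HCVcc-Cre at roughly 0.5 moi and grown 44 h. Infection is quantified by luciferase signal after 15 min substrate incubation at room temperature.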
# * = called active by the depositor; ? = inconclusive; / = not tested or not shown; [ ] = remark or other dose. Unless noted, calls follow the shape of the dose curve; as a rule, active = well fitted curve in the direction sought with a large enough effect; inconclusive = small, poorly fitted or top-dose-only effect, or another doubt; inactive = no such curve, though single readings can be large; an effect the other way counts as inactive or inconclusive. % is scaled to controls: 0 for no effect and ±100 for the full control effect.
SMILES,FMDV antiviral,LASV entry inh,Giardia FBPA inh,HCMV antiviral,Marburg entry inh,HCV inh
Cn1c(=O)c2nc(SCC(=O)Nc3ccc(Cl)c(Cl)c3)n(C)c2n(C)c1=O,-17%,-26%[46.1 µM],/,-12,/,/
Cc1sc(NC(=S)NC(=O)c2ccc(C(C)(C)C)cc2)c(C#N)c1C,?,?,-10%,?,8.2µM*,?
O=C(c1ccco1)N1CCC2(CC1)CN(c1ccccn1)C2,-6%,/,-2%,/,/,/
N#Cc1nc(-c2ccco2)oc1N1CCN(c2ccccc2)CC1,?,?,7%,-65*,-18%,9%
O=C(CCCN1C(=O)/C(=C\c2ccccc2)SC1=S)Nc1ccc(O)cc1C(=O)O,-7%,/,/,?,/,?
CN(CCC#N)Cc1cc(=O)oc2ccc3ccccc3c12,-24%,21%[46.1 µM],0%,-62*,-15%[46.1 µM],-30%
CCOc1ccc(-c2nc(CSCC(=O)NCc3ccc(Cl)cc3)c(C)o2)cc1,?,-2%[46.1 µM],/,-66*,/,/
Cn1nc(C(C)(C)C)cc1C(=O)NCc1ccc(N2CCCC2=O)cc1,?,-28%,-1%,-100*,?,?
CCCNCc1cc(OC)c(OCc2ccccc2)cc1Br,3%,-18%[46.1 µM],-1%,-24,11µM*,?
Cc1ccnc(NC(=O)c2ccc([N+](=O)[O-])s2)c1,58%,/,-6%,28,/,3.5µM*
COc1ccc(N2CCN(C(c3cccc(OC)c3OC)c3nnnn3C3CCCC3)CC2)cc1 (stereo unspecified),-18%,2.8µM*,?,-22,?,?
COC(=O)c1ccc(NC(=O)CN2CCOCC2)cc1,0%,1%,1%,5,-4%,4%
CCCCCc1c(-c2ccccc2F)ncn1CCc1ccccc1OC,32µM*,/,/,?,/,/
Cc1ccc(NC(=O)CSc2nc3ccccc3nc2N2CCOCC2)c(C)c1,-6%,/,0%,-71*,/,?
CCn1c(=O)c2cc(C(=O)N(C)CC(OC)OC)sc2c2ccccc21,-11%,/,2%,-20,/,11µM*
O=C1C=CC2(O[C@H](c3ccccc3)[C@@H](c3ccccc3)O2)[C@H](Sc2ccccc2O)C1,7.9µM*,6.3µM*,/,-100*,?,?
Cc1ccc(NC(=O)CN(C)S(=O)(=O)c2cccc3nsnc23)c(C)c1,-4%,-1%[46.1 µM],/,-15,-1%[46.1 µM],/
COC1=C[C@@H](C(=O)N[C@H]2CCCC[C@H]2NC(C)=O)[C@@H](C)[C@H](c2ccccc2)CC1=O,/,7%[14.3 µM],/,/,?,/
COc1cccc(-c2csc3ncnc(Sc4nnnn4C)c23)c1,20µM*,/,/,-99*,/,/
CC(C)(C)C1CCc2nc(NC(=O)c3cccc(Cl)c3)sc2C1 (stereo unspecified),2µM*,1%[46.1 µM],/,-90*,?,/
CCCCC1(Cc2ccc([N+](=O)[O-])cc2)C(=O)N(c2ccccc2)N(c2ccccc2)C1=O,?,?,-2%,-98*,7.9µM*,13µM*
C=C1C(=O)[C@]23C[C@H]1CCC2[C@]1(C)C(=O)CC[C@@](C)(C(=O)O)C1C[C@@H]3O (stereo partly specified),35µM*,/,/,-19,/,/
C/C(CS(=O)(=O)c1ccc(Cl)c(Cl)c1)=N/NC(N)=S,7%,-14%,?,-70*,7%[46.1 µM],-18%
Cc1ccnc(N/N=C/c2ccccc2)n1,-4%,?,-22%,37,?,-1%
Cc1ccc(-n2nnnc2-c2cnoc2-c2cccc(F)c2)cc1,6%,-3%,0%,12,-15%,14%
SMILES,FMDV antiviral,LASV entry inh,Giardia FBPA inh,HCMV antiviral,Marburg entry inh,HCV inh
c1ccc2c(c1)OCC(c1csc3ncnc(N4CCCCC4)c13)O2 (stereo unspecified),32µM*,-18%,13%,-88*,?,5%
CCC(=O)NC(=S)Nc1ccc(NC(=O)c2ccc(Br)o2)cc1,35%,/,-5%,-103*,/,?
COc1cc([C@@H]2C(C#N)=C(N)Oc3cc(C)n(CCN4CCOCC4)c(=O)c32)cc(OC)c1OC,/,/,/,/,0%,/
O=C(c1cccc(F)c1)N1CCC2(CCCN(c3cccc(-c4ccccc4)c3)C2)CC1,-15%,/,-2%,/,/,/
CCOC(=O)N1CCC(NC(=O)c2cnn(-c3ccc(C)cc3)c2-n2cccc2)CC1,6%,3%[46.1 µM],/,-2,/,/
CC(C)(C)c1cc(C(=O)Nc2ccc(F)cc2)n(Cc2ccc(F)cc2)n1,?,/,-9%,-92*,/,11µM*
OCC1(Cc2ccc(F)cc2)CCCN(Cc2ccc(F)cc2Cl)C1 (stereo unspecified),?,?,-1%,-21,?,16%
O=C(NNc1ncnc2c1cnn2-c1cccc(Cl)c1)c1ccco1,25%,/,7%,6,/,5%
N#CC1=C2N=C(N)c3ccccc3N2C2=C(C(=O)CCC2)C1c1ccc(Cl)cc1 (stereo unspecified),-22%,?,14%,-91*,-30%,?
CCOC(=O)c1sc(NC(=O)c2cccs2)cc1C,50%,?,-3%,21,?,?
O=C1c2cc(O)cc(O)c2OC[C@@H]1c1ccc(O)c(O)c1,/,/,-15%,/,/,/
CN1CCN(C2=C(Cl)C(=O)c3ccccc3C2=O)CC1,32µM*,?,/,-25,?,7.1µM*
Cc1ccc(Cl)c2c1NC(=O)C2(O)CC(=O)c1ccc(Br)cc1 (stereo unspecified),-25%,2%,-1%,110,30%,16%
COc1ccc(NC(=O)CN(C)C(=O)c2cc(-c3ccccc3)nc3ccccc23)cc1,?,?,/,-17,?,-4%
COc1ccc(Nc2c(-c3ccc(C)o3)nc3cc(C)ccn23)cc1,3%,1%[46.1 µM],/,-30,6%[46.1 µM],/

# Assay outcomes from PubChem.
